Compound activity as filed in PubChem BioAssay.
Rows were chosen to be rich in hits. Some 7.8% of all compounds tested hit in one or more screens of this group.
HCV inh – qHTS Assay for Inhibitors of Hepatitis C Virus (HCV) | Huh7.5.1 HCVcc-Cre infection, luciferase reporter, 44 h | Potency, µM (series often up to 41.8 µM), for inactives: top-dose activity change, negative = inhibition, actives largely listed as inhibitors | 340,000 tested, 3.4% active | AID 651820, 2012; active = well fitted inhibition curve with a large enough effect; inconclusive = small, poorly fitted or top-dose-only effect, or another doubt; inactive = no such curve, though single readings can be large or run the other way; also: potency is read from the fitted curve at half-maximal effect
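Seed cells (1,000/well) for 4 h; treat with compound and infect with HCVcc-Cre, moi about 0.5. Incubate 44 h, then detect luciferase activity.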
VACV mCherry inh – qHTS for Stage-Specific Inhibitors of Vaccinia Orthopoxvirus: mCherry Reporter Primary qHTS; Potency, µM (doses to about 36.5 µM), without a hit: top-dose activity change, negative = inhibition, actives largely listed as inhibitors; 310,000 tested, 0.63% active; AID 720579, 2013; Vaccinia virus mCherry reporter infection, fluorescence; calls by dose curve; tested in A549 cells; also: potency is read from the fitted curve at half-maximal effect; nearly all actives have a fitted effect of over 35% in size
Vaccinia Venus – qHTS for Stage-Specific Inhibitors of Vaccinia Orthopoxvirus: Venus Reporter Primary qHTS | AID 720580, 2013 | Vaccinia virus Venus reporter expression, fluorescence | 330,000 tested, 0.46% active | Potency, µM (series often up to 36.5 µM), for the others: top-dose activity change, negative = inhibition, most hits filed as inhibitors; calls by dose curve; tested in A549 cells; also: potency is read from the fitted curve at half-maximal effect; nearly all actives have a fitted effect of over 30% in size
LASV entry inh – qHTS for Inhibitors of binding or entry into cells for Lassa Virus | Lassa virus pseudotype entry inhibition, cell reporter | AID 540256, 2011 | Potency, µM (titrated, usually from 37.9 µM), inactives show at the top dose activity change, negative = inhibition, actives largely listed as inhibitors | 300,000 tested, 1.2% active; calls by dose curve; tested in HEK293 cells; also: potency is read from the fitted curve at half-maximal effect; nearly all actives have a fitted effect of over 50% in size
HCMV inh – qHTS Assay for inhibitors of the human cytomegalovirus (HCMV); HFF cells, HCMV-luciferase reporter, 72 h; hits give low values; activity change, negative = inhibition, % at 57.5 µM; 410,000 tested, 4.5% active; in the data active = activity change below about -60%; inconclusive = no clear call, values can overlap the other calls; inactive = above about -39%
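Two-dose cell screen: HFF monolayers treated with compounds and infected with luciferase-expressing HCMV at 1 PFU/cell, 72 h at 37C, then lysed for luciferase measurement.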
Marburg entry inh – qHTS for inhibitors of binding or entry into cells for Marburg Virus | Marburg virus pseudotyped entry inhibition, cell reporter | Potency, µM (doses to about 37.8 µM), inactives show at the highest dose activity change, negative = inhibition, most hits filed as inhibitors | 300,000 tested, 1.8% active | AID 540276, 2011; calls by dose curve; tested in HEK293 cells; also: potency is read from the fitted curve at half-maximal effect
Starred values were filed as active, the others as inactive; i = inactive; u = inconclusive; x = not tested or not shown; [ ] = dose if it differs, or a comment. % is scaled to controls: 0 for no effect and ±100 for the full control effect.

SMILES	HCV inh	VACV mCherry inh	Vaccinia Venus	LASV entry inh	HCMV inh	Marburg entry inh
Cc1ccccc1OCc1nnc(SCc2cc(=O)[nH]c3ccccc23)n1-c1ccccc1	3%	u	u	-20%	u	u
CCCOc1ccc(CNC(=O)CCCN2C(=O)CSc3c2c(C)nn3-c2ccccc2)cc1	x	-4%	-8%	u	-2	x
CCN(CC)S(=O)(=O)c1cccc(NC(=O)c2ccc(Br)cc2)c1	8.9µM*	u	-25%	-26%	u	-46%[46.1 µM]
Cc1cc(N2CCOCC2)n2ncc(-c3ccccc3)c2n1	u	x	x	2.6µM*	-28	u
O=C(NNC(=S)Nc1cccc(C(F)(F)F)c1)c1ccc(Cl)cc1Cl	u	u	u	0%	-66*	u
N#Cc1cc(S(=O)(=O)c2ccc(F)cc2)c(N)[nH]c1=O	11%	x	x	x	-70*	x
COc1cc(OC)cc(-c2c(-c3cccs3)c3cc(-c4ccc5cc[nH]c5c4)ccc3n2C)c1	4.5µM*	u	-20%	x	-29	x
O=C1NC(=O)c2cc(Nc3ccccc3)c(Nc3ccccc3)cc21	x	u	u	u	x	23µM*
CCOC(=O)/C(C#N)=C/c1ccc(-c2ccc(C)cc2)o1	x	12%	7%	24%[46.1 µM]	45	x
O=C(Nc1ccc(F)c(F)c1)c1oc2ccccc2c1NC(=O)C1CCCO1 (stereo not drawn)	-14%	3%	4%	0%	-65*	1%[46.1 µM]
O=[N+]([O-])c1cccc2nc3ccccc3c(NCCCn3ccnc3[N+](=O)[O-])c12	u	2.8µM*	1.4µM*	u	-97*	u
O=C(OCc1ccc(Br)cc1)c1cc([N+](=O)[O-])ccc1N1CCOCC1	x	-26%	u	x	-30	x
COc1ccc(/C=c2\sc3nc(=O)c(C)nn3c2=O)c(OC)c1	10%	i	-4%	x	-62*	x
CC(=O)OC[C@H]1O[C@@H](ON=C2C[C@@H](O)[C@@H](O)[C@@H]3[C@H]4C(=O)N(C5CCCCC5)C(=O)[C@@H]4CC[C@@H]23)[C@H](OC(C)=O)[C@@H](OC(C)=O)[C@H]1OC(C)=O	x	x	x	x	x	-25%[14.2 µM]
CC(C)(C)c1ccc(NC(=O)c2cc(C3CCCN(S(=O)(=O)c4cccc5cccnc45)C3)on2)cc1 (stereo not drawn)	x	-13%	-15%	x	-86*	x
COc1cc(OC)c2c(-c3cccc(-c4sccc4C(C)=O)c3)cc(=O)oc2c1	3.2µM*	u	u	x	-79*	x
CC1CCN(c2nc(-c3ccncc3)nc3ccccc23)CC1	7.1µM*	-17%	u	9%	-18	u
O=C(CNC(=O)c1ccccc1F)N/N=C/c1cc(Br)ccc1OC(=O)/C=C/c1ccco1	6.3µM*	u	-25%	u	-83*	u
Cc1ccc(-c2c[n+]3c(n2-c2ccccc2)CCC3)cc1	u	-16%	-25%	u	-96*	u
Cc1cnc(NC(=O)C(C)(C)n2cc(-c3ccc4c(c3)OCCO4)cn2)s1	x	x	x	x	13	x
Fc1ccc(CN2CCN(c3ncnc4scc(-c5ccc(F)cc5)c34)CC2)cc1	-25%	x	x	x	-86*	x
Cc1oc(-c2ccc(C(=O)NCc3cccc(F)c3)cc2)nc1COc1ccccc1	x	-8%	-1%	26%[46.1 µM]	-15	x
CCCCCCCCCCCCC/C=C/[C@@H](O)[C@H](CO)NC(=O)CCCCCCCCCCCCCCC	x	-15%[3.33 µM]	-8%[3.33 µM]	x	x	x
CCOC(=O)CNC(=O)C(Cc1ccccc1)NC(=O)OCc1ccccc1 (stereo not drawn)	3%	x	x	x	-3	x
COC(=O)c1ccc(CN2C(=O)[C@@]3(CC(C)=CC[C@@H](C)O3)c3ccccc32)cc1	x	x	x	x	x	-29%[14.2 µM]
SMILES	HCV inh	VACV mCherry inh	Vaccinia Venus	LASV entry inh	HCMV inh	Marburg entry inh
Cc1ccc2nc(-c3ccc(SCC(=O)Nc4nc(C)cs4)nc3)[nH]c2c1	-1%	u	u	14%	-34	u
COC(=O)c1sccc1NC(=O)c1c(F)c(F)c(F)c(F)c1F	13µM*	i[7.34 µM]	-6%[7.34 µM]	u	u	u
COc1ccc(C(=O)NCCCN2CCOCC2)cc1OC	26%	x	x	-1%	35	0%
Cn1c(=O)oc2cc(S(=O)(=O)N3CCCC(C(=O)NCCc4ccc(Cl)cc4)C3)ccc21 (stereo not drawn)	x	-5%	2%	-4%[46.1 µM]	-19	0%[46.1 µM]
Cn1c(C(=O)N2CCCC(C(=O)NCCc3ccccc3)C2)cc2sccc21 (stereo not drawn)	u	-2%	-16%	u	-97*	u
CC(C)(C)C1CCC2(CC1)C(C#N)=C(SCC(=O)NC1CCCCC1)NC(=O)C2C#N (stereo not drawn)	4%	u	-27%	-8%	-63*	-28%
Cc1ccc(CN(C(=O)COc2ccccc2Cl)c2ccccn2)o1	x	-7%	4%	u	73	3%[46.1 µM]
CCn1nc(C)c(CCN(C)C(=O)Nc2ccc(C)c(Cl)c2)c1C	x	-10%	-2%	u	19	x
COc1cccc(CN(C)C[C@@H]2OCc3ccccc3-c3c(n(C)c4ccccc34)C(=O)N([C@@H](C)CO)C[C@H]2C)c1	x	u	u	x	-105*	x
CCOc1ccc(NC(=O)C2(c3cccs3)CCOCC2)cc1	x	-2%	2%	-18%[46.1 µM]	7	x
Cc1ccc(S(=O)(=O)n2c(N)nc3ccccc32)cc1	u	-26%	-25%	-26%[46.1 µM]	33	-3%[46.1 µM]
CC(=O)Nc1ccc(-c2nnc(SCC(=O)Nc3ccc4c(c3)oc3ccccc34)n2C)cc1	-17%	x	x	u	86	9%
CC(C)c1ccc(N2C(=O)N(Cc3cccc([N+](=O)[O-])c3)c3ccccc3S2(=O)=O)cc1	x	3%	-6%	3%[46.1 µM]	-34	x
Cc1c(C(=O)N(C)C)sc2c1c(=O)n(-c1ccc(Cl)c(Cl)c1)c(=O)n2CC(=O)N1CCCCC1C (stereo not drawn)	x	-10%	-6%	u	95	x
c1cncc(-c2nc(NCC3COc4ccccc4O3)c3ccccc3n2)c1 (stereo not drawn)	11µM*	u	11µM*	-30%	-17	u
CCc1ccc(NC(=O)C2=CC(c3ccc(OC)c(OC)c3)=NS(=O)(=O)N2C)cc1	5.6µM*	-6%	-21%	x	u	x
CCCCCc1cc(=O)oc2c(C(CCN3CCCC(C)C3)c3ccc4c(c3)OCO4)c(OC)cc(OC)c12 (stereo not drawn)	u	-15%	u	x	u	x
COc1ccc(COC(=O)NNC(=O)c2ccccc2Cl)cc1	-1%	x	-11%	4µM*	19	1%
Cc1ccc(OCCn2c(Br)nc3c2c(=O)n(C)c(=O)n3C)cc1	8.9µM*	x	x	-6%	u	2%
Cc1ccc(CNC(=O)c2ccccc2NC(=O)c2nsc3ccccc23)cc1	x	u	u	u	-88*	x
